Screening data deposited in PubChem BioAssay by SRMLSC.
The list is not random: actives were taken first. Their share in the collection is about 6.8%.
Fluor 339 460: intrinsic fluorescence of library compounds, ex339/em460 – biochemical, MLSMR library, data from DPM-DC assay, artefact control, profiling panel. AID 709. fluorescence fold increase at 10 µM. hit rate 5.5% among 65,000. compound autofluorescence, ex339/em460 nm, NADH buffer; active compounds read high; 1 = no-compound wells, NADH background;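 active = at 10 µM, mean starting fluorescence two-fold or more over control wells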;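 note: signal is the first read of a kinetic run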
MK inhibit: blocks S. pneumoniae mevalonate kinase; purified MK, PK/LDH-coupled NADH absorbance 340 nm; inhibition, % at 10 µM; hit rate 0.48% among 65,000; AID 555;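 active = ranked among the strongest by inhibition in the single 10 µM screen, a fixed top-ranked set picked for dose follow-up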
Spn PMK inh: blocks S. pneumoniae phosphomevalonate kinase; hit rate 0.49% among 65,000; AID 539; inhibition, % at 10 µM; purified PMK, PK/LDH-coupled NADH absorbance 340 nm;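 active = top-ranked compounds by inhibition in the single 10 µM screen, taking a fixed number of the strongest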;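 note: 0% = full reaction with DMSO carrier and 100% = background rate without enzyme reaction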
Spn DPM-DC inh: blocks S. pneumoniae diphosphomevalonate decarboxylase | AID 556 | calls only at 10 µM | hit rate 0.49% among 65,000 | purified DPM-DC, PK/LDH coupled NADH fluorescence;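 active = the 320 compounds with the highest percent inhibition in the single-dose primary screen, excluding strongly autofluorescent ones, cut at about 32% in these data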;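 note: kinetic rate of NADH fluorescence loss reporting ADP formed by the decarboxylase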
Abs 340nm: compound absorbs light at 340 nm; compound absorbance at 340 nm, fold over control; fold change at 10 µM; 65,000 tested, under 10 active;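 active = at 10 µM dose, initial 340 nm absorbance at least 2 fold that of control wells; inactive = change under 2 fold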;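 note: initial absorbance extrapolated from kinetic A340 decline of NADH oxidation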
NADH coupling: inhibition of NAD/NADH coupling enzymes, library profiling; coupled PK/LDH NADH assays, four targets; AID 774; hit rate 0.02% among 65,000; IC50, µM (doses to about 10 µM), without a hit: top-dose inhibition;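 active = single-dose screening hits from any of four coupled enzyme assays that gave an IC50 when retested across doses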;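 note: the DPM-DC format reads NADH fluorescence rather than 340 nm absorbance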
Starred values were filed as active, the others as inactive; i = inactive; . = no result shown; + = active, no number.

SMILES | Fluor 339 460 | MK inhibit | Spn PMK inh | Spn DPM-DC inh | Abs 340nm | NADH coupling
CCSc1nc2n(n1)C(c1cccc(F)c1)C1=C(CCCC1=O)N2 (centres undefined) | 2.58* | 1.0 | 0.0 | i | 1.07 | 8.0%
COC(=O)c1cc2c(=O)n3cccc(C)c3nc2n(Cc2cccnc2)c1=N | 2.27* | 5.0 | 0.0 | . | 1.02 | 3.0%
O=C(C1CCN(Cc2ccc(OCc3ccccc3)cc2)CC1)N1CCCC1 | 1.12 | 59.0* | 34.0* | i | 1.03 | 31.0%
COCCN1CCn2c(nc3cc(NC(=O)NC4CCCCC4)ccc32)C1 | 3.72* | 9.0 | 8.0 | . | 1.03 | 9.0%
CCCS(=O)(=O)N1CCN(Cc2ccccc2OCC)CC1 | 1.07 | 0.0 | 0.0 | i | 1.07 | 0.0%
O=c1[nH]c2cc3c(cc2cc1C(c1nnnn1C1CCCCC1)N1CCSCC1)OCCO3 (centres undefined) | 2.43* | 0.0 | 17.0 | i | 1.03 | 3.0%
COC(=O)c1[nH]c2ccc(C)cc2c1NC(=O)Nc1ccccc1OC | 2.57* | 10.0 | 10.0 | i | 1.05 | 10.0%
Cc1ccccc1-n1c(=O)cc(NCc2ccc3c(c2)OCO3)[nH]c1=O | 1.09 | 3.0 | 6.0 | i | 0.99 | 3.0%
CCOC(=O)CCc1c(C)nc2cc(-c3ccc(F)cc3)[nH]n2c1=O | 1.36 | 8.0 | 11.0 | i | 0.99 | 4.0%
c1nc(NC2CCCC2)c2[nH]cnc2n1 | 1.29 | 5.0 | 0.0 | i | 1.03 | 4.0%
O=C(c1ccco1)N1CCN(c2ncnc3c(-c4ccccc4)nsc23)CC1 | 1.41 | 7.0 | 9.0 | i | 1.02 | 8.0%
COc1ccc(CCC(=O)NCCc2cn3c(C)csc3n2)cc1 | 0.98 | 12.0 | 8.0 | i | 1.03 | 7.0%
CCCCN1Cc2cc(C(=O)c3cc(F)ccc3O)cnc2NC1=O | 1.43 | 0.0 | 9.0 | i | 1.14 | 5.0%
CCN1CCc2c(sc(N)c2C#N)C1 | 1.65 | 10.0 | 7.0 | i | 1.04 | 12.0%
C=CCOc1c(Br)cc(CNn2nnnc2N)cc1OCC | 1.09 | 6.0 | 2.0 | i | 1.08 | 3.0%
COc1ccc(-c2ccc(-c3noc(-c4ccccc4C)n3)c(OC)n2)cc1 | 3.84* | 0.0 | 3.0 | . | 1.18 | 2.0%
Cc1ccc(-c2nn(C)c(=O)c3ccccc23)cc1CNC(=O)c1ccco1 | 1.02 | 6.0 | 8.0 | i | 1.01 | 6.0%
CC(C)(Oc1ccc(Cl)cc1)C(=O)Nc1ccc2oc(-c3ccncc3)nc2c1 | 3.43* | 5.0 | 3.0 | . | 1.05 | 4.0%
C=CCn1c(SCc2c(C)noc2C)nnc1C1COc2ccccc2O1 (centres undefined) | 1.01 | 0.0 | 15.0 | i | 1 | 5.0%
COCCNc1oc(-c2ccc(F)cc2)nc1C#N | 2.36* | 0.0 | 5.0 | . | 1.05 | 3.0%
Cc1cc(C)c(C#N)c(N2CCSCC2)n1 | 2.71* | 10.0 | 11.0 | i | 1.01 | 13.0%
Cc1ccc2[nH]c3c(=O)n(CCCN4CCN(C)CC4)cnc3c2c1 | 2.11* | 10.0 | 12.0 | i | 0.99 | 8.0%
O=S(=O)(c1cccc(-c2cn3cccnc3n2)c1)N1CCCCCC1 | 3.6* | 5.0 | 12.0 | . | 1.06 | 9.0%
Cc1cc(NC(=O)c2cc3nc4c(c(C(F)(F)F)n3n2)CCc2ccccc2-4)no1 | 2.18* | 8.0 | 23.0 | . | 1.08 | 16.0%
COc1cccc(C2C(C(=O)c3sc(C)nc3C)=C(O)C(=O)N2CCN(C)C)c1OC (centres undefined) | 1.05 | 10.0 | 15.0 | i | 1.1 | 8.0%
SMILES | Fluor 339 460 | MK inhibit | Spn PMK inh | Spn DPM-DC inh | Abs 340nm | NADH coupling
C=CCN(CC=C)S(=O)(=O)c1ccc2nsnc2c1 | 1.07 | 0.0 | 7.0 | i | 1.08 | 2.0%
Cc1cc(=O)[nH]c2c(C)c(N)ccc12 | 3.93* | 10.0 | 13.0 | . | 1.07 | 12.0%
CN(CC(=O)N1CCc2ccccc21)S(=O)(=O)c1cccc2cccnc12 | 1.08 | 7.0 | 9.0 | i | 1.01 | 5.0%
CCOc1ccc(CCNC(=O)C2CCCN(c3nn4c(=O)cc(C)nc4s3)C2)cc1 (centres undefined) | 1.05 | 0.0 | 22.0 | i | 1.02 | 7.0%
N#CC1=C(N)C(C#N)(C#N)[C@H](c2ccoc2)[C@H]2CN(Cc3ccccc3)CC=C12 | 2.34* | 0.0 | 6.0 | i | 1.06 | 3.0%
CC1CCN(c2nc3ccccc3nc2C(C#N)S(=O)(=O)c2ccccc2)CC1 (centres undefined) | 1.34 | 31.0 | 13.0 | i | 1.05 | 17.0%
CCCCCCNC(=O)c1c(N)n(/N=C/c2ccco2)c2nc3ccccc3nc12 | 2.97* | 11.0 | 10.0 | . | 1.12 | 5.0%
O=C(NC1CCCCC1)C(c1ccccc1)N1CCCC1 (centres undefined) | 1.08 | 9.0 | 0.0 | i | 1.05 | 3.0%
Cc1ccc(OCC(=O)O)c(-n2nc3ccccc3n2)c1 | 1.21 | 7.0 | 12.0 | i | 1.04 | 8.0%
COc1ccc(S(=O)(=O)N2CCCC2C(=O)Nc2ccc(C(C)=O)cc2)cc1 (centres undefined) | 1.02 | 2.0 | 4.0 | i | 1.04 | 2.0%
Nc1cc(S(=O)(=O)C(F)(F)F)ccc1C(=O)O | 1.2 | 0.0 | 0.0 | i | 1.02 | 0.0%
COc1ccc(C2C=C(C)Nc3nc(SC)nn32)cc1 (centres undefined) | 5.07* | 8.0 | 8.0 | . | 1.03 | 8.0%
CCOc1ccc(N2CC(C(=O)OC)CC2=O)cc1 (centres undefined) | 0.58 | 8.0 | 0.0 | + | 1.05 | 16.0%
CCOC(=O)c1cc2c(=O)[nH]ccc2nc1C | 3.66* | 2.0 | 12.0 | . | 1.05 | 7.0%
CCn1c(=O)cc(SCC(=O)N2CCN(c3ccccc3OC)CC2)c2ccccc21 | 1.16 | 5.0 | 11.0 | i | 1.03 | 5.0%
CC1C(=NO)C(C)C(c2ccc(N(C)C)cc2)NC1c1ccc(N(C)C)cc1 (centres undefined) | 1.09 | 0.0 | 11.0 | i | 1.02 | 4.0%
CCOc1ccc(N2CCn3c2nc2c3c(=O)n(CCc3ccccc3)c(=O)n2C)cc1 | 1.62 | 5.0 | 8.0 | i | 1.05 | 9.0%
O=C(CCCc1c[nH]c2ccccc12)N1CCN(c2ccc(N3CCOCC3)nn2)CC1 | 2.15* | 5.0 | 1.0 | . | 1.04 | 3.0%
COCc1cc(C)nc(N2CCN(c3ccccc3)CC2)c1C#N | 1.18 | 0.0 | 0.0 | i | 1.03 | 0.0%
CCOC(=O)c1sc(NC(=O)c2noc3c2CCCC3)c(C(=O)OCC)c1C | 2.15* | 12.0 | 5.0 | . | 0.98 | 3.0%
CC1(C)Cc2c(c(N3CCOCC3)nc3sc(-c4ccc(C(=O)O)o4)c(N)c23)CO1 | 3.84* | 7.0 | 9.0 | . | 1.26 | 8.0%
Nc1[nH]nc2nc(N3CCCC3)nc(-c3ccccc3)c12 | 0.98 | 9.0 | 16.0 | i | 1.01 | 3.0%
COC(=O)c1ccc(CSc2nnc(-c3ccncc3)n2Cc2ccccc2)o1 | 1.11 | 11.0 | 3.0 | i | 0.99 | 5.0%
